Our source for the activation values is PubChem BioAssay AID504550 (Sanford-Burnham Center for Chemical Genomics, 2011).

SMILES strings stand for the structures. The list shows a part of the results. Activity calls are given as the source filed them.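 Rule for the calls: active = mean activation at 20 µM of at least 40%; inactive = the rest.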

This assay deals with Neurotensin receptor type 1 (Homo sapiens) (UniProt P30989). The assay can be described thus: NTR1 agonists, single-dose retest, confirmation, imaging, U2OS cells, beta-arrestin-GFP, single concentration (AID 504550).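 Note: 0% = DMSO without peptide and 100% = 100 nM NTR1 peptide.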 To be noted: NTR1-U2OS beta-arrestin-GFP translocation imaging; at 20 µM; hits give high values.
Sequence of Neurotensin receptor type 1 (Homo sapiens) (P30989 whole entry, looked up): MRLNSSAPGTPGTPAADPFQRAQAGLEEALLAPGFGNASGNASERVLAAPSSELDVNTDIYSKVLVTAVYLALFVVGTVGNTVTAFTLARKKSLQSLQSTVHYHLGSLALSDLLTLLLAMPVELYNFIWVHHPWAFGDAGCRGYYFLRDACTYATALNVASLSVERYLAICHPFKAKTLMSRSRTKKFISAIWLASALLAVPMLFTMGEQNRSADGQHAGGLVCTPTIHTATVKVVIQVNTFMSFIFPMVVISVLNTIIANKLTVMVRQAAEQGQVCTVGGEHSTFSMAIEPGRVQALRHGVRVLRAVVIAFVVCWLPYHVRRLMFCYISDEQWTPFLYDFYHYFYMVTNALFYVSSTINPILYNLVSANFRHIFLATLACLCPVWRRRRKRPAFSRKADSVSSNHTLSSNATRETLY

Turning to `O=C1NC(=O)N(CCc2ccc(F)cc2)C(=O)/C1=C/C=C/c1ccccc1`, the activation was 43.1% (active).

On to `Cc1cccc(N2C(=O)NC(=O)/C(=C\c3cnn(-c4ccccc4)c3)C2=O)c1`, for which the activation was 47.1% (active).
